PubChem BioAssay AID463173 (ICCB-Longwood Screening Facility, Harvard Medical School, 2010)
The campaign covered roughly 52,000 compounds. About 1,700 (3.3%) were called active. The sample holds actives, similar compounds and a random draw of the others, so the mix is not that of the screen. Rule as the data show it: active = survival mostly below about 52% (no sharp cut-off); inactive = mostly above about 56%.

These compounds were tested on Wild type (assay: growth inhibition of S. aureus wild type versus tarO mutant, primary screen, teichoic acid synthesis inhibitors, RN4220, OD600 (AID 463173)). Conditions: S. aureus RN4220 wild type/DeltatarO growth, OD600, 18 h, active compounds read low, screened at 18.75 µg/mL (by protocol).
For `COc1ccccc1/C=C/c1nc2ccccc2n1C(C)C`, the survival was 2% (active). With `Cc1[nH]c(=O)[nH]c(=O)c1/C=N\NC(=O)c1cc2ccccc2o1` the survival was 111% (inactive). In the case of `Cc1cccc(CS(=O)(=O)CC2Nc3ccc(C(=O)NCc4ccccc4)cc3NC2=O)c1` (stereo not drawn), the survival is reported as 71% (inactive). `CCOC(=O)C1CCN(S(=O)(=O)c2cc3c4c(c2)C(C)C(=O)N4CCC3)CC1` (stereo not drawn) was tested, and the survival was 88% (inactive). `COc1ccc(S(=O)(=O)c2cc3cc(OC)ccc3oc2=O)cc1` was tested, and the survival was 76% (inactive). For `COCCNC(=O)CCCN1C(=O)CCn2nc(-c3cccn3C)cc21`, the survival was 68% (inactive). With `COC(=O)c1ccc(NC(=O)CSc2cn(CC(=O)N3CCCCC3)c3ccccc23)cc1` the survival was 89% (inactive). `CCOc1ccccc1NC(=O)CC(c1ccc(F)cc1)N1Cc2ccccc2C1=O` (stereo not drawn) was tested, and the survival was 80% (inactive). For `CCc1ccc(/C=C(/C#N)c2nc(-c3ccc(C)cc3)cs2)cc1`, the survival was -2% (active). `CCCCOc1ccc(S(=O)(=O)Nc2ccc(-c3ccc(N4CCCCCC4)nn3)cc2)cc1` was tested, and the survival was 75% (inactive). `CCN(Cc1ccccc1)C(=O)Cn1cc(S(=O)(=O)Cc2cccc(Cl)c2)c2ccccc21` was tested, and the survival was 75% (inactive). In the case of `Cc1cc(C)cc(OC(=O)c2cc(-c3ccc4c(c3)OCCO4)on2)c1`, the survival is reported as -7% (active). In the case of `Cc1ccccc1NC(=O)Cn1nc(-c2ccccc2)nc(Cc2ccccc2)c1=O`, the survival is reported as 70% (inactive). `Cc1nc2nc(NC(=O)CC(C)C)[nH]n2c(=O)c1Cc1ccccc1` was tested, and the survival was 110% (inactive). In the case of `Cc1cc(N2CCCC(O)C2)n2nc(C)c(-c3ccc(F)cc3)c2n1` (stereo not drawn), the survival is reported as 120% (inactive). In the case of `CCc1cccc2c(-c3ccccc3)nc(SCC(=O)Nc3ccc(OC)cc3)nc12`, the survival is reported as 98% (inactive). In the case of `COc1ccc(-c2cc(C(F)(F)F)nc(SCCC(=O)Nc3cccc(O)c3)n2)cc1`, the survival is reported as 80% (inactive). With `CCOC(=O)c1cnc2ccc(C(=O)OC)cc2c1Nc1ccc(N2CCOCC2)cc1` the survival was 115% (inactive). With `Cc1ccc(Sc2c(C)nn(C(=O)c3ccc(Cl)cc3)c2C)cc1` the survival was 2% (active). With `CCn1c(CNC(=O)c2ccc(OC)cc2)nnc1SCC(=O)Nc1cccc(C)c1` the survival was 119% (inactive). With `Cc1cccc(N2CCN(Cc3cc(=O)oc4cc(C)ccc34)CC2C)c1` (stereo not drawn) the survival was 84% (inactive). `CC1=C(c2ccc(C(C)C)cc2)S(=O)(=O)N=C1N1CCC(C(=O)NCc2ccccc2)CC1` was tested, and the survival was -3% (active). `COCCn1c(SCC(=O)Nc2cc(Cl)ccc2OC)nc2c([nH]c3ccccc32)c1=O` was tested, and the survival was 132% (inactive). In the case of `Cc1nc2c(-c3ccc(F)cc3)c(C)nn2c(C)c1CCC(=O)NCc1ccc(Cl)cc1`, the survival is reported as 91% (inactive). `COc1ccc(-c2onc(C)c2C)cc1S(=O)(=O)N1CCc2ccccc21` was tested, and the survival was 1% (active). In the case of `O=C(c1ccc2c(c1)OCCO2)N(Cc1cccnc1)c1nc2c(Cl)cccc2s1`, the survival is reported as 128% (inactive). For `O=C(Cn1c(=O)n(-c2ccccc2)c(=O)c2sc3ccccc3c21)NC1CCCC1`, the survival was 138% (inactive). With `COc1ccccc1-c1nnc(SCC(=O)c2ccc(F)cc2)n1-c1ccccc1` the survival was 0% (active). `CCOc1ccc(CNC(=O)c2cc3c(s2)-c2ccccc2OC3)cc1` was tested, and the survival was 91% (inactive). With `N#Cc1ccccc1NC(=O)Cn1cnc2onc(-c3cccc(F)c3)c2c1=O` the survival was 105% (inactive). In the case of `N#CCCSCc1ccc(C(=O)O)o1`, the survival is reported as 107% (inactive). In the case of `CN(Cc1ccccc1)S(=O)(=O)c1ccc(F)c(C(=O)Nc2cccc(Cl)c2Cl)c1`, the survival is reported as 159% (inactive). For `COC(=O)c1cc(S(=O)(=O)N2CCN(c3ccc(F)cc3)CC2)cn1C`, the survival was -6% (active). For `CCc1ccc(S(=O)(=O)NCc2nc3cccnc3n2Cc2ccccc2Cl)cc1`, the survival was 83% (inactive). For `CCc1ccc(NC(=O)CSc2nc3c(sc4ccccc43)c(=O)n2CCN(CC)CC)cc1`, the survival was 73% (inactive). With `Cn1c(=O)c2c(-c3ccccc3)n3c(c2n(C)c1=O)C(c1cc(Cl)ccc1O)Nc1ccccc1-3` (stereo not drawn) the survival was -9% (active). For `Cc1nn(-c2ccccc2)c(OC(=O)C(C)(C)C)c1Sc1ccccc1`, the survival was 51% (inactive). For `COc1ccccc1OCCSc1ncnc2nc[nH]c12`, the survival was 105% (inactive). `Cc1sc2c(c1C)c(=O)n(CCc1ccccc1)c(=O)n2Cc1ccc(F)cc1` was tested, and the survival was 50% (inactive). In the case of `Cc1ccc(NC2=NCC(=O)N2C2CCCC2)cc1C`, the survival is reported as 104% (inactive). For `Cn1c(=O)c(=O)n(C)c2cc(N3CCOCC3)c(NS(=O)(=O)c3ccc(F)c(Cl)c3)cc21`, the survival was 63% (inactive). With `CC(C)c1ccc(C2c3c(-c4ccccc4O)n[nH]c3C(=O)N2Cc2ccncc2)cc1` (stereo not drawn) the survival was 106% (inactive). `Cc1cc(N2CCCCC2)nc2ccc(NC(=O)c3cccc(F)c3)cc12` was tested, and the survival was 46% (inactive). `COc1cccc(N2CCN(C(=O)CCCn3c(=O)[nH]c4ccc(Br)cc4c3=O)CC2)c1` was tested, and the survival was 53% (inactive). `Cc1cn(C)c(CC(=O)Nc2cccc(Cl)c2C)c1C(=O)O` was tested, and the survival was 124% (inactive). With `COc1ccc2c(c1)c1c(c(=O)n(CCc3ccccc3)c(=O)n1Cc1ccc(Cl)cc1)n2C` the survival was 63% (inactive). In the case of `COc1ccc(-c2oc3ncn4nc(COc5cccc(C)c5C)nc4c3c2-c2ccc(OC)cc2)cc1`, the survival is reported as 77% (inactive). `CCn1c2ccccc2c2cc(CN3CCN(Cc4ccc(Br)cc4)CC3)ccc21` was tested, and the survival was 3% (active). With `CCOC(=O)c1c(NC(=O)CS(=O)(=O)c2ccc(C)cc2)sc2c1CCC(C)C2` (stereo not drawn) the survival was 73% (inactive). `Cc1ccc(-c2onc(C)c2C)cc1S(=O)(=O)NCc1ccc(N(C)C)cc1` was tested, and the survival was -4% (active). `O=C(CSc1ncc(CO)n1Cc1ccc(F)cc1)NCc1ccco1` was tested, and the survival was 134% (inactive). In the case of `CCCCCCC1CCC(C(=O)NC(C(=O)O)C(C)C)CC1` (stereo not drawn), the survival is reported as 59% (inactive). With `CCOC(=O)c1cc2oc(C)cc2n1CC(=O)NC1CC1` the survival was 94% (inactive). `Cc1ccc(C)c(N2CCN(S(=O)(=O)c3cn(C)c(C)n3)CC2)c1` was tested, and the survival was 68% (inactive). For `O=C(NCCc1ccccc1)C(=O)NCC(c1ccco1)S(=O)(=O)c1cccs1` (stereo not drawn), the survival was 75% (inactive). For `Cc1c(-c2cccc(NC(=O)Cc3ccccc3)c2)nc2ncccn12`, the survival was 73% (inactive). For `CCc1ccc(OCC(=O)Nc2ccc3c(c2)c2ccccc2n3CC)cc1`, the survival was 69% (inactive). `Cc1ccc2nc(N3CCC(C(=O)N4CCN(c5cccc(C)c5C)CC4)CC3)[nH]c2c1` was tested, and the survival was 76% (inactive). With `O=C(Cn1nc(-c2ccc(Cl)cc2)c2ccccc2c1=O)Nc1cccc(C(F)(F)F)c1` the survival was 71% (inactive). `CC(C)OC(=O)CSc1nnc(-c2ccc(O)cc2)n1-c1ccccc1` was tested, and the survival was 116% (inactive). With `CCc1ccc(C(=O)c2cn(CC(=O)Nc3ccc4c(c3)OCCO4)c3ccc(C)cc3c2=O)cc1` the survival was 84% (inactive). `CCc1ccc2ncc(C(=O)c3ccc(C)c(C)c3)c(N3CCC(C(N)=O)CC3)c2c1` was tested, and the survival was 102% (inactive). `COc1ccc(C)c2sc(N3CCN(C(=O)c4ccco4)CC3)nc12` was tested, and the survival was -1% (active).
